Bioassay records deposited in PubChem BioAssay by National Center for Advancing Translational Sciences (NCATS).
The list is not random: actives were taken first. Their share in the collection is about 21%.
SARS PLP yeast: blocks SARS-CoV papain-like protease in a yeast assay; S. cerevisiae expressing SARS-CoV PLpro, growth rescue; Potency, µM (series often up to 32.9 µM), most hits filed as activators; hit rate 0.19% among 330,000; calls by dose curve; note: nearly all actives have a fitted effect of over 55% in size
NS1 function inh: inhibitors of influenza NS1 protein function | Potency, µM (titrated, usually from 46.1 µM) | hit rate 0.4% among 270,000; calls by dose curve; note: actives are rising curves; nearly all actives have a fitted effect of over 50% in size
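Growth recovery, yeast-based: influenza A NS1 expressed in S. cerevisiae causes slow growth, and suppressors are detected by OD600. The parent strain without NS1 is used as positive control.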
Shiga toxin inh: inhibitors of Shiga toxin in Vero cells. Vero cells, Shiga toxin protein synthesis inhibition reporter. inhibition, % at 38.7 µM. hit rate 9.2% among 290,000. AID 2315; in the data active = inhibition mostly above about 28%, no sharp cut-off; inactive = mostly below about 43%
Pf growth 48h: P. falciparum growth inhibition at 48 hours (one generation). P. falciparum luciferase growth in erythrocytes, 48 h. Potency, µM (top dose mostly 28.7 µM), actives largely listed as inhibitors. hit rate 5.9% among 310,000. AID 504832
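A one-generation exposure of luciferase-tagged malaria parasites in RPMI 1640/Albumax erythrocyte culture, 37 C and 5% CO2. Inhibition is inferred from decreased luminescence after adding detection reagent.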
Pf growth 96h: inhibits malaria parasite growth, 96 h. hit rate 6.9% among 320,000. Potency, µM (titrated, usually from 28.7 µM), actives largely listed as inhibitors. P. falciparum luciferase reporter growth, 96 h. AID 504834
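P. falciparum expressing integrated firefly luciferase, in erythrocytes at 2% hematocrit, 0.05% parasitemia, incubated with compounds 96 h at 37 C, 5% CO2. Growth inhibition read as loss of luminescence; two-generation exposure targets delayed-death apicoplast inhibitors.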
Cycloheximide cs: affects cycloheximide protein synthesis inhibition readout, counter-screen | AID 2314 | cell reporter, cycloheximide protein synthesis inhibition counterscreen | max response, % | hit rate 12% among 300,000; in the data active = max response mostly above about 13%, no sharp cut-off; inactive = mostly below about 14%; note: read at 38.3 µM for the half of the compounds with a filed dose
Hits are given with their value; n = inactive; u = inconclusive; x = not tested or not shown; + = active, no number; [ ] = dose if it differs, or a comment. Unless noted, calls come from the whole dose curve; as a rule, active = well fitted inhibition curve with a large enough effect; inconclusive = small, poorly fitted or top-dose-only effect, or another doubt; inactive = no such curve, though single readings can be large or run the other way.

SMILES | SARS PLP yeast | NS1 function inh | Shiga toxin inh | Pf growth 48h | Pf growth 96h | Cycloheximide cs
CCCCN1CCc2c(c3ccccc3n2Cc2ccccc2)C1 | n | n | n | 10µM | 6.6µM | n
COc1ccc(NC(=O)CSc2nnc(C)n2N)cc1S(=O)(=O)N1CCCCC1 | n | x | x | n | n | x
COc1ccc(C(=O)CSc2ncn[nH]2)cc1OC | n | n | n | n | n | n
Cc1noc(C)c1C(=O)N1CCC2(CC1)Oc1ccc(F)cc1C(=O)C21CC(c2ccc(Cl)cc2)=NO1 (stereo not drawn) | n | n | n | 12µM | u | n
COc1ccccc1CNC(=O)Cc1ccc(Br)cc1 | n | n | + | u | n | 35
CC1CCN(S(=O)(=O)c2ccc3c(c2)N(CC(=O)NCCCN2CCCC(C)C2)C(=O)CO3)CC1 (stereo not drawn) | x | n | n | n | 12µM | n
O=C(CSc1nnc(CNC(=O)c2cccs2)o1)NCC1CCCO1 (stereo not drawn) | n | x | n | n | u | n
CC(C)(C)OC(=O)N1CCC2(CC1)Oc1ccc(F)cc1C(=O)C21CC(c2cccnc2)=NO1 (stereo not drawn) | n | n | n | 10µM | u | n
Cc1cccc(CCNC(=O)c2cc(S(=O)(=O)N3CCCC3)cn2C)c1 | n | n | n | n | n | n
O=C(Cc1c(F)cccc1Cl)Nc1nc2ccccc2s1 | n | n | 113 | n | n | 38
N/C(=N\OC(=O)COc1cc(Cl)c(Cl)cc1Cl)c1ccccn1 | n | x | 91 | n | n | 39
CC(C)N(Cc1ccccc1)C(=O)CN1C(=O)COc2ccc(S(=O)(=O)N3CCCCCC3)cc21 | n | n | n | 0.83µM | n | n
Nc1c(C(=O)Nc2ccc3c(c2)OCCO3)nnn1Cc1ccc(Cl)cc1 | n | x | x | n | n | x
N#CCCN1C(=O)C2(OCCO2)c2ccccc21 | n | n | n | n[0.00184 µM] | n | n
O=C(NC1CCCCCC1)C(=O)NC1CCCC1 | n | n | n | n | n | n
NC(=O)N=Nc1c2[nH]c3ccccc3nc-2c2ccccc12 | n | n | n | u | u | n
CCc1cccc(NC(=O)Cc2ccc(OC)c(OC)c2)c1 | n | n | n | n | n | n
O=C(CCl)Nc1cccc(-c2cnc3ccccc3n2)c1 | u | n | 72 | 1µM | x | 46
Cc1oc2c(C)c3oc(=O)c(CCC(=O)NCCCCCC(=O)O)c(C)c3cc2c1C | n | n | n | n | n | n
CCOC(=O)c1sc(=S)n(-c2ccc(Cl)cc2)c1C | n | n | n | 5.2µM | u | n
O=C(CCNC(=O)c1ccccc1Cl)Nc1nc2ccccc2s1 | n | x | 143 | n | n | 37
CCOc1ccccc1NC(=O)C(OC(=O)C1CC1)c1ccccc1 (stereo not drawn) | n | n | n | u | n | n
CCOC(=O)c1sc(=S)n(-c2cc(OC)ccc2OC)c1N | n | n | n | n | 9.3µM | n
O=C(Nc1ccc(F)cc1)NC1CCCCC1 | n | n | 79 | n | x | 37
CCN(CC)c1ccc(S(=O)(=O)N2CCOCC2)cc1NC(=O)COC(=O)c1cccnc1SC | n | x | x | u | n | x
SMILES | SARS PLP yeast | NS1 function inh | Shiga toxin inh | Pf growth 48h | Pf growth 96h | Cycloheximide cs
COc1ccc(CNC(=O)CN2C(=O)COc3ccc(S(=O)(=O)N4CCC(C)CC4)cc32)cc1 | n | n | n | n | 13µM | n
O=C(O)CC(CNS(=O)(=O)c1cccc2nsnc12)c1ccccc1 (stereo not drawn) | n | x | n | n | n | n
Cc1nn(CC(=O)NCCCN2CCCC2)c(=O)c2nn(-c3ccccc3)c(C)c12 | n | n | n | n | u | n
Cc1c(CC(=O)NCCCC(=O)O)c(=O)oc2cc3oc4c(c3cc12)CCCC4 | n | n | n | n | n | n
CCN(C(=O)COC(=O)CNC(=O)c1sc2ccccc2c1Cl)C1CCCCC1 | n | x | x | n | n | x
CC(=O)c1sc(NC(=O)Cc2c(F)cccc2Cl)nc1C | n | n | n | n | n | n
O=C(CCC(=O)Nc1ccccc1)NNS(=O)(=O)c1ccc(Cl)cc1 | n | n | n | n | n | n
Cc1ccc(-c2nnc(N3CCN(C(=O)CSc4ncn[nH]4)CC3)c3ccccc23)cc1 | n | n | n | 10µM | x | n
Cn1cnnc1SCc1ccc(C(=O)N/N=C(\CCC(=O)O)c2ccc(C(C)(C)C)cc2)cc1 | n | n | 32 | n | n | 14
O=C(c1ccc2c(c1)OCO2)N1CCC2(CC1)Oc1ccc(Cl)cc1C(=O)C21CC(c2ccccc2)=NO1 (stereo not drawn) | n | n | n | 12µM | 13µM | n
Cc1ccc(S(=O)(=O)NCc2ccccc2)cc1C(=O)NCC(C)(C)N1CCOCC1 | n | x | x | u | n | x
Cn1c(=O)c2c(nc(N3CCOCC3)n2CCSc2ncccn2)n(C)c1=O | n | n | n | n | n | n
O=C(Nc1ccccc1C(=O)NC1CCCCC1)c1ccccc1 | n | n | n | u | 6.6µM | n
Cc1nnc(NC(=O)c2c(-c3ccccc3)noc2C)s1 | n | n | n | n | u | n
N/C(=N\OC(=O)CCN1C(=O)c2ccccc2C1=O)c1ccccn1 | n | n | n | n | u | n
COc1ccccc1C(=O)Nc1ccccc1SC(=O)c1ccccc1OC | n | n | 72 | n[0.00184 µM] | n | 26
COc1ccc(CC(=O)Nc2cccc(-c3nnc(-c4cccc(C)c4)o3)c2)cc1OC | n | n | 52 | u | x | 46
O=C(Cn1ncc(Cl)c(Cl)c1=O)N1CCOCC1 | n | x | 38 | u | u | 23
CCn1cnc2cc(NS(=O)(=O)c3ccc(C)cc3)ccc21 | n | n | n | u | x | n
CC1CCN(C2(O)C(=O)Nc3ccc(Br)cc32)CC1 (stereo not drawn) | n | x | n | n | u | n
O=C(CSc1nnnn1-c1ccccc1F)Nc1nc2ccccc2s1 | n | n | n | x | n | n
CCSc1nnc(NC(=O)c2ccc(C)o2)s1 | n | n | 33.4 | n | x | 26.7
O=[N+]([O-])c1ccccc1/C=N/NC1=NCCCCC1 | n | n | 42.6 | n | n | 76.9
Cc1ccc(S(=O)(=O)Nc2ccc3c(c2)OCCO3)cc1C | n | n | 92 | n | n | 63
C=CCNC(=O)c1ccc(-c2nc(-c3ccc(Cl)cc3Cl)cs2)cc1 | n | n | n | n | n | n
CCOc1ccc(-c2nnc(-c3snc(-c4ccc(F)cc4)c3N=CN(C)C)o2)cc1 | n | n | n | n | n | n
NNC(=S)NC1CC2CC1C1C=CCC21 (stereo not drawn) | n | n | n | u | u | 12
Cc1oc2c(cc(NS(=O)(=O)c3ccc(C(C)C)cc3)c3ccccc32)c1C(=O)O | n | n | n | n | u | n
CCN(CC)CCN(C(=O)c1ccc2ccccc2c1)c1nc2ccc(OC)cc2s1 | n | n | n | n | n | n
Cc1cc(=O)oc2cc(OCC(=O)N3CC[C@@]4(O)CCCC[C@H]4C3)c(Cl)cc12 | n | n | n | n | u | n
